Most compounds without a hit are left out; they make up all but 3.7% or so of the library.
MazF activator = activators of E. coli MazEF toxin-antitoxin RNase. P0AE70. FAM/BHQ RNA-DNA oligo cleavage fluorescence, 5 h. activation, % at 20 µM. hit rate 0.32% among 350,000; in the data active means activation above about 50%
Anthrax LF inh2 = inhibitors of Bacillus anthracis lethal factor protease; multiplex microsphere protease cleavage assay, LF; inhibition, % at 10 µM; hit rate 0.12% among 360,000; AID 588501; further: plate controls were buffer without enzyme for full effect and enzyme alone for no effect
BoNT A protease = BoNT A light chain protease inhibition | multiplex microsphere protease substrate cleavage, flow cytometry | hit rate 0.17% among 360,000 | inhibition, % at 10 µM; further: plate controls were buffer without enzyme for full effect and enzyme alone for no effect
BoNT-F LC inh = inhibitors of Botulinum neurotoxin F light chain protease; hit rate 0.22% among 360,000; inhibition, % at 10 µM; Multiplex microsphere protease cleavage assay, flow cytometry; in the data active means inhibition above about 35%, passing the limit was not always enough; inconclusive means no clear call, values can overlap the other calls; further: plate controls were buffer without enzyme for full effect and enzyme alone for no effect
Autofluor counter = compound fluorescence in toxin protease inhibitor counterscreen | fluorescence intensity (test concentration not listed) | AID 624483 | compound autofluorescence counterscreen, microsphere flow cytometry; hits give high values | hit rate 3.1% among 360,000; in the data active means fluorescence intensity above about 16000; inconclusive means no clear call, values can overlap the other calls
Numbers without * were called inactive; i = inactive; u = inconclusive; x = no result shown; ! = a repeat was not active. Unless noted, no stated cut-off is given here; in the data, active means inhibition above about 30%; inconclusive means no clear call, values can overlap the other calls; inactive means below that.

SMILES	MazF activator	Anthrax LF inh2	BoNT A protease	BoNT-F LC inh	Autofluor counter
COc1cc(C(=O)NCCc2ccc3c(c2)OCCO3)ccc1OCC(=O)N1CCOCC1	11	-12	13	14	16542*
O=C(NCCN1CCOCC1)c1cc(-c2ccco2)on1	2	-6	-4	-7	17211*
COc1ccc(/C=N/NS(=O)(=O)c2ccc(F)cc2)cc1CN1CCSCC1	7	-6	1	-12	5696
c1ccc(OCCn2cnc3ccccc32)cc1	4	-4	u	25	17262*
Cc1ccc(SCCSc2nc(C)cc(=O)[nH]2)cc1	1	4	-1	-34	4311
O=C(Nc1nnc([C@H]2C[C@H](O)[C@@H](CO)O2)s1)c1cccc(OC(F)(F)F)c1	x	1	-1	-2	3922
COc1cc(/C=C/C(=O)OCC(=O)Nc2nnc(-c3ccccc3)o2)cc(OC)c1OC	-7	-2	-4	-7	u
CCc1ccc(OCc2n[nH]c(=S)n2C(C)CCCC(C)C)cc1 (stereo not given)	-11	-4	-1	-4	4582
CCN(CC)c1ccc(N=Cc2ccc(N(CC)CC)cc2O)cc1	162*	-4	u	7	22151*
Nc1c(C(=O)NCc2ccc(F)cc2)c2nc3ccccc3nc2n1CCCN1CCOCC1	11	2	4	-2	23744*
Cc1cc(S(=O)(=O)NCc2ccc(S(N)(=O)=O)cc2)c(C)s1	8	-2	3	-2	21825*
Cc1ccc(C2(CC(=O)N3CCCC3)CCOC(C(C)C)C2)cc1 (stereo not given)	-7	4	0	-2	5863
Cc1ccccc1-n1c(O)c(/C=C2/C(c3ccccc3)=Nc3ccccc32)c(=O)[nH]c1=O	-14	17	47*	-2	1715
COCCNC(=O)Nc1ccc2nc(-c3cccs3)c(-c3cccs3)nc2c1	2	57*	132*	42*	4576
COc1ccc(NC(=O)CC(Cc2ccccc2)C(=O)O)cc1 (stereo not given)	-11	-3	0	0	22709*
CC1=C(C(=O)c2ccccc2)C(c2cn(-c3ccccc3)nc2-c2ccc(Cl)cc2)NC(=S)N1 (stereo not given)	-3	-5	2	-2	19559*
CN(Cc1ccccc1)C(=O)CCNS(=O)(=O)c1ccc2c(c1)oc(=O)n2C	-1	-1	-1	-3	20317*
CCOc1ccc(NS(=O)(=O)c2cc(OC)ccc2OC)cc1	1	0	1	-6	6674
Cn1cc(CCC(=O)N2CCC3(CC2)OCCO3)c2ccccc21	-2	1	1	-2	23713*
CC12CCC(C(=O)NC(c3ccccc3)c3ccccc3)(OC1=O)C2(C)C (stereo not given)	-9	0	4	5	22368*
CCC1(CC)SC(N)=NC1=O	-2	-10	-1	-6	3501
CC(C(=O)NCC1(c2ccccc2)CCOCC1)N1CCOCC1 (stereo not given)	-14	0	0	-2	4182
COc1ccc(N=c2oc3cc(O)ccc3cc2C(=O)NCC2CCCO2)cc1 (stereo not given)	4	1	u	2	21984*
Cc1cc(NC(=O)/C(C#N)=C\c2ccc(-c3ccc(SC(F)F)cc3)o2)n(-c2ccccc2)n1	432*	-7	-1	6	4508
O=C(CSc1nnc(NC(=O)c2ccc3c(c2)OCO3)s1)NCc1ccco1	-2	-1	0	-3	3203
SMILES	MazF activator	Anthrax LF inh2	BoNT A protease	BoNT-F LC inh	Autofluor counter
NC(=O)c1c(-c2ccccc2)oc2ccc(O)cc12	-4	-1	0	4	22271*
CCOC(=O)CCc1c(C)nc2ncnn2c1C	-2	-2	u	-2	23382*
O=C(O)c1cc(NCc2ccccc2C(F)(F)F)ccc1N1CCOCC1	-14	0	u	-2	22050*
Cc1cc(C(=O)CCC(=O)N(C)CC(=O)Nc2ccccc2Br)c(C)s1	2	5	1	3	u
O=C(CCc1ccccc1)Nc1ccc(F)cc1F	1	-7	0	7	4987
COc1ccc(NC(=O)C2(c3ccccc3)CCCC2)cc1	-1	-9	-1	-3	4149
COc1cc(OC)c(C(=O)OCC(=O)NCC2CCCCC2)cc1OC	7	x	x	x	x
COc1ccc(CNC(=O)CCc2c[nH]c3ccccc23)cc1	8	2	-2	13	4079
Cn1c(SCC(=O)c2ccccc2)nnc1-c1cccs1	5	-2	-1	-1	4811
Cc1cc(C(=O)Nc2ccon2)c(C)o1	2	-3	0	6	4012
OC(COc1cccc2ccccc12)CN1CCN(c2ccc(Cl)cc2)CC1 (stereo not given)	-8	-3	0	35*	3947
Cc1cc2c(c(=O)n1CCN(C)C)C(c1ccccc1Br)C(C#N)=C(N)O2 (stereo not given)	-1	1	0	1	2709
Cc1nc2c(C(=O)NCc3ccccc3Cl)c[nH]n2c(=O)c1Cl	-9	0	0	0	13100
O=C(O)c1ccccc1-c1c2cc(I)c(=O)c(I)c-2oc2c(I)c(O)c(I)cc12	i	33*	64*	38*!	3911
C=C(C)CSc1nc2sc3c(c2c(=O)n1-c1ccccc1)CCN(C)C3	5	16	37*	9	4836
Nc1ccn([C@@H]2O[C@H](CNCc3cc(Br)ccc3OCc3ccccc3)[C@@H](O)[C@H]2O)c(=O)n1	-1	-3	0	-11	3920
COCCSc1ccccc1C(=O)N1CCCC1	1	4	0	-2	5921
COc1cc(/C=C2/SC(=S)N(CC(=O)Nc3cccnc3)C2=O)cc(OC)c1OC	20	15	31*	30	2639
CC(C)C[C@@H]1Cc2[nH][nH]c(=O)c2[C@H](C)O1	x	-6	1	3	4355
O=C1Nc2ccccc2/C1=C/c1cccnc1	9	-3	-1	-7	2160
COc1ccc(C)cc1NC(=O)CN1CCCC1c1ccc2c(c1)OCCCO2 (stereo not given)	0	-7	-1	-2	3377
COC(=O)C(CO)Nc1ncnc2onc(-c3ccc(F)cc3)c12 (stereo not given)	-4	-5	0	-7	3817
CC(=O)Nc1sc2c(c1C#N)CCCCC2	-8	-9	u	-6	23128*
CC(=O)c1ccc(NC(=O)c2ccn[nH]2)cc1	-22	0	-1	-3	22226*
Cc1ccc(N2C(=O)NC(=O)C3(Cc4ccccc4N4CCN(c5ccccc5)CC43)C2=O)cc1 (stereo not given)	-13	-10	6	9	19868*
COc1cc(NC(=O)c2cccc(C)c2)ccc1NC(=O)c1cc2ccccc2o1	-3	-8	0	-1	3677
Cc1cccc(NC(=O)CCNC(=O)c2ccc(Br)cc2)c1	8	5	-1	-6	3862
COc1ccc(NC(=O)Cn2nc(C(F)(F)F)c3c2CCCC3)c(OC)c1	-3	0	u	-4	21156*
COc1ccc(CCN2CC(C(=O)NCCc3cccc(F)c3)CCC2=O)cc1 (stereo not given)	-7	-2	0	-3	3994
